# TMEM16A act = mouse TMEM16A channel activation, primary screen | HEK293 TMEM16A/YFP-H148Q/I152L, iodide quench fluorescence; stronger effect = lower value | B-score at 10 µM | hit rate 0.3% among 340,000;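 active means fluorescence-ratio B-score plate-corrected deviation score at least 3 library SD below zero, with starting fluorescence score within 5 deviations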;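 further: channel opened by trigger with iodide after compound preincubation; score built on the fluorescence ratio of max minus min over baseline; more negative score means more quench and so TMEM16A activation or potentiation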
# hiPSC survival = hiPSC single-cell survival enhancement | survival enhancement, % at 20 µM | hit rate 0.044% among 360,000 | AID 602274 | ATPlite luminescence; 100% = ROCK inhibitor wells, 0% = DMSO; in the data active means survival enhancement above about 18%;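 further: cells exposed to compounds for 16 hours before the ATP read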
# DAGLB inh = blocks human DAGLB lipase activity; Q8NCG7; HEK293T DAGLB membrane lysate, EnzChek fluorogenic substrate; inhibition, % at 5.17 µM; hit rate 0.059% among 340,000; AID 504411; in the data active means inhibition above about 34%;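 further: 0% = enzyme with vehicle and 100% = wells lacking enzyme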
# ABCB6 inh MLPCN = human ABCB6 transporter inhibition | K562-ABCB6 porphyrin accumulation, flow cytometry, 1 h; stronger effect = lower value | fluorescence ratio to DMSO, % at 10 µM | hit rate 0.19% among 360,000 | Q9NP58;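 active means fluorescence ratio to DMSO below 75%, the collection mean minus 3 SD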;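 further: signal is porphyrin accumulated inside mitochondria; 100% equals median channel fluorescence of DMSO control wells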
# ANO1 block = mouse TMEM16A channel inhibition, primary screen; normalized B-score (activity score, 25-100; higher = stronger inhibition) at 10 µM; AID 588511; Q8BHY3; hit rate 1.2% among 310,000; HEK293 TMEM16A/YFP iodide influx fluorescence, ionomycin;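 active means ratio plate-corrected score three or more library SD toward inhibition, starting fluorescence score within five deviations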;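 further: score derived from kinetic fluorescence span divided by baseline fluorescence per well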
# ABCB6 blocker 1 = inhibitors of human ABC transporter ABCB6; shares compounds with ABCB6 inh MLPCN; K562-ABCB6 porphyrin accumulation, flow cytometry, 1 h; stronger effect = lower value; ratio response (% of DMSO), % at 10 µM; 700 tested, under 10 active;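 active means repeat-averaged ratio response below 75% of DMSO, the collection mean minus 3 SD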;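 further: median porphyrin fluorescence at 575 nm with 488 nm excitation from mitochondria; lower ratio means less porphyrin signal so ABCB6 inhibition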
# K562 vector FC = counter-screen for ABCB6 inhibitors: effect in vector-only K562 cells; shares compounds with ABCB6 inh MLPCN; K562 empty-vector cells, flow cytometry fluorescence, 1 h; percent response (fluorescence), % at 100 µM; 25 tested, under 10 active; AID 624484;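 active means compounds whose half-maximal effective concentration is below 100 µM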
# * marks the source's active call; other numbers are inactive results; i = inactive; . = not tested or not shown. Rows were chosen to be rich in hits. Some 1.5% of all compounds tested hit in one or more screens of this group.
SMILES,TMEM16A act,hiPSC survival,DAGLB inh,ABCB6 inh MLPCN,ANO1 block,ABCB6 blocker 1,others
COc1ccc(-c2cc(C(=O)Nc3c(C)nn(Cc4ccccc4)c3C)no2)cc1,i,-2,1,51*,i,100,
CC(C)c1ccc(OC(=O)c2ccc3c(=O)n4c(nc3c2)CCC4)cc1,i,0,3,100,i,.,
COc1ccc(C(=O)OCC(=O)Nc2cc(C)c(C)cc2[N+](=O)[O-])cc1,i,-2,-16,57*,i,102,
O=C(c1ccc(COc2ccccc2Cl)o1)N1N=C(C(F)F)CC1(O)C(F)F (stereo unspecified),i,1,4,96,i,100,
CCc1sc(N(C(=O)Cc2ccccc2)c2ccccc2)nc1-c1ccccc1,i,6,-4,108,i,.,
CCN(CCCNC(=O)CNC(=O)c1nn(-c2ccc(OC)c(OC)c2)c(=O)c2ccccc12)c1ccccc1,i,0,-8,95,i,.,
COc1ccc(OC)c(CC(=O)Nc2ccc3c(c2)CCC3)c1,i,0,-7,97,i,.,
CCc1ccc(NC(=O)c2nc(S(=O)(=O)Cc3ccccc3)ncc2Cl)cc1,i,0,0,66*,i,.,K562 vector FC=259
Cc1ncc([N+](=O)[O-])n1CC(=O)Nc1cc(Cl)ccc1Cl,i,0,0,10*,i,98,
O=C(Nc1ccc(F)c(Cl)c1)C1Cc2c(-c3cccc(F)c3)ccnc2O1 (stereo unspecified),.,-2,.,72*,.,101,
CCCOc1ccc(C(=O)NNC(=S)NC(C)=O)cc1,i,-1,3,97,i,.,
COc1ccc(OC)c(C2CC(=O)C(C)C(c3cc(OC)ccc3OC)N2)c1 (stereo unspecified),i,0,-3,99,i,.,
O=C(c1ccc(COc2ccc3ccccc3c2)o1)N1N=C(C(F)F)CC1(O)C(F)F (stereo unspecified),i,1,1,103,i,101,
COc1cccc(CN2CCNC(=O)C2CC(=O)NCc2cn3ccccc3n2)c1OC (stereo unspecified),i,0,-3,73*,i,97,
O=C1NC[C@H](CCCCN2CCN(Cc3ccccc3)C(=O)C2=O)N(CCc2ccc(O)cc2)C1=O,.,0,.,99,.,.,
CCOC(=O)C1(C(=O)OCC)CCN(S(=O)(=O)c2ccccc2)CC1,i,-2,-6,101,.,99,
CC(=O)Nc1ccc(NC(=O)c2nc(S(=O)(=O)Cc3cccc(C)c3)ncc2Cl)cc1,i,5,1,67*,i,.,K562 vector FC=224
COc1cc(OC)cc(C(=O)Nc2ncn[nH]2)c1,i,3,0,99,.,.,
COc1ccc(C(N)c2csc(Nc3ccc(C(F)(F)F)cn3)n2)cc1 (stereo unspecified),.,4,.,91,.,.,
CC(C)C[C@H]1CNC(=S)N1C[C@H]1CCCN1C[C@H](Cc1ccc(O)cc1)N1C[C@H](Cc2ccc(O)cc2)N(CC2CCCCCC2)C1=S,.,-2,.,95,.,.,
CC(C)c1nnc(NC(=O)c2nc(S(=O)(=O)Cc3ccccc3)ncc2Cl)s1,i,0,3,81,i,.,K562 vector FC=199
Cc1nc2c(C(=O)N3CCCCC3)cnn2c(C)c1Cc1ccccc1F,i,-3,-4,96,i,98,
CC(C)c1ccc(CCNC(=O)CCNS(=O)(=O)c2ccc(Br)cc2)cc1,i,0,-4,100,.,.,
COc1cccc(CN(CC(=O)NCC2CCCO2)C(=O)CCC(=O)Nc2cc(C)on2)c1 (stereo unspecified),i,-1,-2,73*,i,102,
CCCc1nnc(NC(=O)c2nc(S(=O)(=O)Cc3ccc(C)cc3)ncc2Cl)s1,i,0,5,91,i,.,K562 vector FC=261
Cn1cccc1C(=O)NC(=O)COC(=O)CCNS(=O)(=O)c1ccc(Cl)cc1,i,12,0,90,.,.,
